Experimental data published in PubChem BioAssay AID624059 (National Center for Advancing Translational Sciences (NCATS), 2012).
A number with no mark means an inactive call. Active and inactive are the calls of the source. The call rests on the fitted dose curve; in most records, active means well fitted curve in the direction sought with a large enough effect; inactive means no such curve, though single readings can be large or run the other way.

Experiment: qHTS for Inhibitors of Mutant Isocitrate Dehydrogenase 1 (IDH1): U87 Cytotoxicity Assay for Probe SAR
Settings: U87MG-IDH1 R132H viability, CellTiter-Glo luminescence, 72 h; series mostly up to 22.1 µM; activity change, negative = cytotoxicity: at the top concentration
Excerpt: Malignant glioblastomas (WHO grade IV), including primary and secondary glioblastomas, are among the most lethal with a median survival of one year, and unfortunately they are also the most prevalent type of brain tumors. By and large the standard of care of gliomas remains the use of the oral alkylating agent temozolomide and radiotherapy following surgical tumor resection. There is an urgent unmet medical need for novel therapeutics for gliomas. IDH mutations occur in up to 70% of grade II-IV secondary glioblastomas, and IDH1 R132H is the most prevalent mutation. […] Wild-type (WT) IDH1 catalyzes the conversion of isocitrate to -ketoglutarate with the concomitant reduction of NADP+ to NADPH. In contrast, IDH1 R132H catalyzes the conversion of alpha-ketoglutarate to 2-hydroxyglutarate (2-HG) with the concomitant oxidation of NADPH to NADP+ [5]. Recently, a second significant advancement for the field was the finding that IDH is an oncogene, and that its metabolic product 2-HG may contribute to the pathogenesis of IDH-mutated cancers. […] Although this link to cancer is tantalizing, the direct evidence of how 2-HG drives pathogenesis of gliomas and AML remains a subject of further research. The goal of this cell assay is to identify whether the small-molecule inhibitors of IDH1 R132H are cytotoxic in U87MG-IDH1 R132H cells. Compounds were screened as concentration-titration series that ranged from 50 microM to 14 nM. NIH Molecular Libraries Probe Production Network [MLPCN] NIH Chemical Genomics Center [NCGC] MLSCN Grant: R03 DA032129 PI Name: Dr. Lenny Dang
Cells were dispensed into 96-well black solid bottom plates at 2500 cells/well (RPMI medium with 10% FBS). The plates were incubated overnight at 37 °C and 5% CO2. The media was aspirated off and fresh media (RPMI and 10% FBS) with compounds in 7-point dose response was added. The plates were incubated for 48 hours at 37 °C and 5% CO2. From each well 100 microL was removed and used for LC-MS analysis to quantitate the amount of 2-HG product. The remaining cells/media were incubated for 24 additional hours at which point 100 uL of Cell Titer Glo (Promega) was added. The plates were shaken for 10 minutes and then incubated at room temperature for 20 minutes. The luminescence was read on the ViewLux in end-point mode (0.5 sec). Concentration-response curves were fitted to the signals arising from the resulting selective ion monitoring. The concentration-response curves were then classified based on curve quality (r2), response magnitude and degree of measured activity, and compounds were subsequently categorized based on their curve class. […] Keywords: Isocitrate dehydrogenase, IDH1, IDH1 R132H, 2-HG, 2-hydroxyglutarate, AML, glioma, MLSMR, MLPCN, NIH Roadmap, qHTS, NCGC

Row | Compound | activity change, negative = cytotoxicity | Potency
1 | COc1ccc(N(C(=O)C2COc3ccccc3O2)C(C(=O)NC2CCCCC2)c2ccccc2)cc1OC (stereo not drawn) | -23.5% [at 30 µM] | –
2 | Cc1ccccc1C(C(=O)NC1CCCCC1)N(C(=O)c1ccccn1)c1cccc(F)c1 (stereo not drawn) | – | 11.8 µM (active)
3 | Cc1ccccc1C(C(=O)NC1CCCCC1)N(C(=O)Cc1cccs1)c1cccc(F)c1 (stereo not drawn) | -21.8% [at 10.3 µM] | –
4 | O=C(NC1CCCC1)C(c1ccccc1)N(C(=O)Cc1cccs1)c1cccc(F)c1 (stereo not drawn) | -5.77% [at 50 µM] | –
5 | COc1cccc(C(C(=O)NC2CCCCC2)N(C(=O)c2cccs2)c2ccc3c(c2)OCO3)c1 (stereo not drawn) | -30.4% [at 30 µM] | –
6 | Cc1ccccc1C(C(=O)NC1CCCCC1)N(C(=O)CNS(=O)(=O)c1ccccc1)c1cccc(F)c1 (stereo not drawn) | – | 10.1 µM (active)
7 | Cc1ccccc1C(C(=O)NC1CCCC1)N(C(=O)Cc1cccs1)c1cccc(F)c1 (stereo not drawn) | 6.51% | –
8 | Cc1ccccc1C(C(=O)NC(C)(C)C)N(C(=O)Cc1cccs1)c1cccc(F)c1 (stereo not drawn) | -14.4% | –
9 | Cc1nc(C)c(C(=O)N(c2cccc(F)c2)C(C(=O)NC2CCCCC2)c2ccccc2)s1 (stereo not drawn) | -12.4% | –
10 | COc1ccc(N(C(=O)Cn2cnc3ccccc32)C(C(=O)NC2CCCCC2)c2ccccc2)cc1 (stereo not drawn) | -6.32% [at 30 µM] | –
11 | COc1cccc(N(C(=O)Cc2cccs2)C(C(=O)NC2CCCC2)c2ccccc2)c1 (stereo not drawn) | -9% [at 50 µM] | –
12 | Cc1ccccc1C(C(=O)NC1CCCC1)N(C(=O)Cn1cnc2ccccc21)c1cccc(F)c1 (stereo not drawn) | 18.6% | –
13 | Cc1ccccc1C(C(=O)NC1CCCC1)N(C(=O)Cc1cccs1)c1ccccc1F (stereo not drawn) | -40% [at 50 µM] | –
